Reference: PubChem BioAssay (NCI)
Compounds without any hit were thinned out: in the full panel of roughly 79,000, 15% have a hit. The source made the active and inactive calls. Cut-off read from the data, not from the text of the source: active = growth inhibition above about 70%; inactive = the rest.

Assays:
[1] = NCI Yeast Anticancer Drug Screen. Data for the rad50 strain (AID 155);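 note: 0% = growth of vehicle-only cultures of the same strain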; details: S. cerevisiae rad50 strain growth inhibition, hits give high values
Procedure, shortened: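 Readout: growth inhibition relative to vehicle-treated cultures. Compound exposure was carried out in a genetically defined yeast strain deficient in DNA damage repair.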

[2] = NCI Yeast Anticancer Drug Screen. Data for the mec2-1 strain (AID 157); details: S. cerevisiae mec2-1 strain, hits give high values
Procedure, shortened: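 Cells of the genetically defined mec2-1 yeast strain are incubated with test compound. Inhibition of growth is calculated against vehicle-treated controls.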

[3] = NCI Yeast Anticancer Drug Screen. Data for the sgs1 mgt1 strain (AID 161);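 note: 0% = growth of cultures given vehicle only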; details: S. cerevisiae sgs1 mgt1 strain, hits give high values
Procedure, shortened: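 Read-out: growth inhibition vs vehicle controls. Cells: mutant yeast strain deficient in DNA damage repair.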

[4] = NCI Yeast Anticancer Drug Screen. Data for the cln2 rad14 strain (AID 165);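 note: 0% = growth equal to vehicle treated cultures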; details: S. cerevisiae cln2 rad14 strain, hits give high values
Procedure, shortened: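 The screen exposed genetically defined yeast (cln2 rad14) to test compounds and scored growth inhibition relative to vehicle-treated controls.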

[5] = NCI Yeast Anticancer Drug Screen. Data for the bub3 strain (AID 167); details: S. cerevisiae bub3 mutant strain, hits give high values
Procedure, shortened: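 Readout: yeast growth inhibition, expressed relative to vehicle-only wells. The test organism is a mutant strain from a panel with lesions in DNA repair or checkpoint genes.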

[6] = NCI Yeast Anticancer Drug Screen. Data for the mlh1 rad18 strain (AID 175); details: S. cerevisiae mlh1 rad18 strain growth inhibition, hits give high values
Procedure, shortened: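 Compound-treated yeast growth, normalised to vehicle controls. Strain bears defined DNA repair mutations.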

[7] = at 5.0 µM (retest, dose inferred, filed as 0.5)
[8] = at 50.0 µM (retest, dose inferred, filed as 5.0)

Measured: growth inhibition

O=[N+]([O-])c1ccc2c(Nc3ccccc3-c3ccccc3Nc3c4ccccc4nc4cc([N+](=O)[O-])ccc34)c3ccccc3nc2c1
active: [1]; [8] 96% | [1]; at 50.0 µM 90.9% | [2]; [8] 98% | [2]; at 50.0 µM 90% | [3]; [8] 98% | [3]; at 50.0 µM 91% | [4]; [8] 98% | [4]; at 50.0 µM 90.8% | [5]; [8] 98% | [5]; at 50.0 µM 87.4% | [6]; [8] 96% | [6]; at 50.0 µM 88.9%
inactive: [1]; [7] 29% | [2]; [7] 22% | [3]; [7] 18% | [4]; [7] 30% | [5]; [7] 27% | [6]; [7] 38%

Cc1cccc(C[N+](C)(C)CCCO)c1C
inactive: [1]; [7] 1% | [1]; [8] 1% | [1]; at 50.0 µM -6.15% | [2]; [7] 4% | [2]; [8] 0% | [2]; at 50.0 µM -24.6% | [3]; [7] 3% | [3]; [8] 1% | [3]; at 50.0 µM -0.35% | [4]; [7] 2% | [4]; [8] 1% | [4]; at 50.0 µM 46.1% | [5]; [7] 0% | [5]; [8] 1% | [5]; at 50.0 µM -1.9% | [6]; [7] 0% | [6]; [8] -3% | [6]; at 50.0 µM -4.7%

O=C(O)C(Cc1cc(I)c(O)c(I)c1)C1CCCCC1 (centres undefined)
inactive: [1]; [7] 12% | [2]; [7] 8% | [3]; [7] 3% | [4]; [7] 7% | [5]; [7] -11% | [6]; [7] 6%
active: [1]; [8] 99% | [1]; at 50.0 µM 99.2% | [2]; [8] 99% | [2]; at 50.0 µM 99.2% | [3]; [8] 97% | [3]; at 50.0 µM 99.3% | [4]; [8] 99% | [4]; at 50.0 µM 99% | [5]; [8] 99% | [5]; at 50.0 µM 99.3% | [6]; [8] 99% | [6]; at 50.0 µM 98.8%

O=C1NC(c2ccccc2)(c2ccccc2)C(=O)N1SC(Cl)(Cl)Cl
active: [1]; [7] 98% | [1]; [8] 98% | [1]; at 50.0 µM 90.3% | [2]; [7] 100% | [2]; [8] 99% | [2]; at 50.0 µM 89.3% | [3]; [7] 99% | [3]; [8] 99% | [3]; at 50.0 µM 90.8% | [4]; [7] 99% | [4]; [8] 99% | [4]; at 50.0 µM 89.7% | [5]; [7] 99% | [5]; [8] 98% | [5]; at 50.0 µM 88.5% | [6]; [7] 98% | [6]; [8] 99% | [6]; at 50.0 µM 87.2%

S=C1C(=Nc2ccccc2)N(c2ccccc2)/C(=N\c2cccc[n+]2Cc2ccccc2)N1c1ccccc1
inactive: [1]; [7] -17% | [2]; [7] -10% | [3]; [7] -1% | [4]; [7] -17% | [4]; [8] 48% | [5]; [7] -20% | [6]; [7] -23%
active: [1]; [8] 89% | [1]; at 50.0 µM 96.6% | [2]; [8] 99% | [2]; at 50.0 µM 97.9% | [3]; [8] 72% | [3]; at 50.0 µM 98.7% | [4]; at 50.0 µM 94.5% | [5]; [8] 85% | [5]; at 50.0 µM 98% | [6]; [8] 96% | [6]; at 50.0 µM 98.2%

COc1ccc(/C(=N/NC(N)=O)C(c2ccc(OC)cc2)C2C(=O)Oc3ccccc32)cc1 (centres undefined)
active: [1]; [8] 88% | [1]; at 50.0 µM 98.2% | [2]; [8] 96% | [2]; at 50.0 µM 99% | [3]; [8] 86% | [3]; at 50.0 µM 98.6% | [4]; [8] 77% | [4]; at 50.0 µM 88.8% | [5]; [8] 83% | [5]; at 50.0 µM 99.2% | [6]; [8] 95% | [6]; at 50.0 µM 98.4%
inactive: [1]; [7] -7% | [2]; [7] -59% | [3]; [7] -4% | [4]; [7] 0% | [5]; [7] 0% | [6]; [7] -2%

Cc1ccc(SCc2ccccc2Cl)nn1
inactive: [1]; [7] -2% | [1]; [8] 3% | [1]; at 50.0 µM 6.6% | [2]; [7] -9% | [2]; [8] 11% | [2]; at 50.0 µM -2.15% | [3]; [7] -8% | [3]; [8] 17% | [3]; at 50.0 µM -2.3% | [4]; [7] 3% | [4]; [8] 20% | [4]; at 50.0 µM 31.1% | [5]; [7] 6% | [5]; [8] 34% | [5]; at 50.0 µM 15.4% | [6]; [7] -1% | [6]; [8] 19% | [6]; at 50.0 µM 4.75%

CCOC(=O)C1c2[nH]c3ccccc3c2CCN1C(=O)c1ccc(OC)o1 (centres undefined)
inactive: [1]; [7] 0% | [2]; [7] -36% | [2]; [8] 60% | [3]; [7] 13% | [4]; [7] 7% | [4]; at 50.0 µM 67.7% | [5]; [7] -17% | [6]; [7] -12%
active: [1]; [8] 71% | [1]; at 50.0 µM 83.5% | [2]; at 50.0 µM 79.8% | [3]; [8] 80% | [3]; at 50.0 µM 82% | [4]; [8] 81% | [5]; [8] 76% | [5]; at 50.0 µM 84.3% | [6]; [8] 73% | [6]; at 50.0 µM 83.2%
